Drawing on PubChem BioAssay (NCI), this text covers growth inhibition for 21 compounds.

The nature of assay [1]: NCI Yeast Anticancer Drug Screen. Data for the rad50 strain (AID 155).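 Note: 0% = growth of vehicle-only cultures of the same strain.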 The following applies: S. cerevisiae rad50 strain growth inhibition; at 50.0 µM; stronger effect = higher value. The method in brief: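 Compounds were tested on a yeast strain with an engineered DNA damage repair alteration; the reported value is growth inhibition normalised to vehicle treatment.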
Assay [2] can be described thus: NCI Yeast Anticancer Drug Screen. Data for the mec2-1 strain (AID 157). The conditions noted are these: S. cerevisiae mec2-1 strain, at 50.0 µM, stronger effect = higher value. The method in brief: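 mec2-1 yeast strain, carrying an alteration in DNA damage repair or cell cycle control, was exposed to compounds; growth inhibition was measured relative to vehicle-treated controls.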

Assay [3] can be described thus: NCI Yeast Anticancer Drug Screen. Data for the sgs1 mgt1 strain (AID 161).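 Note: 0% = growth of cultures given vehicle only.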 The following applies: S. cerevisiae sgs1 mgt1 strain, at 50.0 µM, stronger effect = higher value. The method in brief: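 This yeast growth screen uses a strain with defined DNA-repair lesions; compound-treated growth is compared with vehicle-treated growth.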
A short description of assay [4]: NCI Yeast Anticancer Drug Screen. Data for the cln2 rad14 strain (AID 165).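 Note: 0% = growth equal to vehicle treated cultures.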 The conditions noted are these: S. cerevisiae cln2 rad14 strain, at 50.0 µM, stronger effect = higher value. An outline of the steps: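 Yeast carrying cln2 and rad14 alterations (cell cycle control and DNA damage repair) were exposed to compounds. Growth inhibition was measured against vehicle-treated controls.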

A short description of assay [5]: NCI Yeast Anticancer Drug Screen. Data for the bub3 strain (AID 167). The conditions noted are these: S. cerevisiae bub3 mutant strain, at 50.0 µM, stronger effect = higher value. The method in brief:
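Growth of a checkpoint-deficient yeast mutant is measured after compound exposure. Values represent inhibition relative to vehicle.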

The nature of assay [6]: NCI Yeast Anticancer Drug Screen. Data for the mlh1 rad18 strain (AID 175). The following applies: S. cerevisiae mlh1 rad18 strain growth inhibition; at 50.0 µM; stronger effect = higher value. The method in brief: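 Growth inhibition of the yeast strain was measured after compound exposure and expressed relative to vehicle-treated controls. The strain carries defined defects in DNA damage repair.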

Where “and” joins values, the source holds several entries; their conditions need not be identical. Identical values can stand only once. About 79,000 compounds went through this panel and 15% of them were active in at least one assay; those are over-represented in the sample as a whole. Some structures have more than one record in an assay (separate samples or runs), and their calls can disagree. Calls of active or inactive are those of the source. Cut-off read from the data, not from the text of the source: active = growth inhibition above about 70%; inactive = the rest.

`CC(=O)OC1COC(n2cnc3c(=S)nc[nH]c32)C(OC(C)=O)C1OC(C)=O` (stereo unspecified): the growth inhibition in assay [1] is 24.2% (inactive) and -2.35% (inactive); in assay [2], -0.1% (inactive) and -1.6% (inactive); in assay [3], 21.3% (inactive) and -16.4% (inactive); in assay [4], 18.4% (inactive) and -19.2% (inactive); in assay [5] it was 0.7% (inactive) and 1.65% (inactive); in assay [6] it was 7.35% (inactive) and -11.9% (inactive).
`COc1ccc(/C=C2/N=C(N/N=C\C(O)C(O)C(O)CO)NC2=O)cc1` (stereo unspecified): the growth inhibition was 1% (inactive) and 34.4% (inactive) in assay [1]; 12.4% (inactive) and 17.6% (inactive) in assay [2]; 3.55% (inactive) and 13.3% (inactive) in assay [3]; 26.4% (inactive) and 1.4% (inactive) in assay [4]; -6.95% (inactive) and 21.9% (inactive) in assay [5]; -46% (inactive) and 18.8% (inactive) in assay [6].
In the case of `O=C(O)C1OC1C(=O)O` (stereo unspecified), the growth inhibition in assay [1] was -24.1% (inactive) and -0.45% (inactive); in assay [2] it was -30.2% (inactive) and -4.6% (inactive); in assay [3], -23.9% (inactive) and -5.4% (inactive); in assay [4], -39.7% (inactive) and -23.8% (inactive); in assay [5], -21.5% (inactive) and -5.95% (inactive); in assay [6], -10.4% (inactive) and 13.7% (inactive).
Consider `C=CCN(CC=C)c1nc2ccccc2c(=O)[nH]1`, for which the growth inhibition in assay [1] was 39.6% (inactive) and -6.7% (inactive); in assay [2], 24.2% (inactive) and -3.7% (inactive); in assay [3], 22.5% (inactive) and -3.8% (inactive); in assay [4], 7.9% (inactive) and -60.1% (inactive); in assay [5], -2.25% (inactive) and -12.4% (inactive); in assay [6] it was 17.2% (inactive) and 0.45% (inactive).
For the compound `O=C(CC(=O)c1cccnc1)NC(=O)c1ccccc1`, the growth inhibition is -1.05% (inactive) and -34.5% (inactive) in assay [1]; -2.5% (inactive) and -22.1% (inactive) in assay [2]; -1.35% (inactive) and -4.05% (inactive) in assay [3]; 7.85% (inactive) and 12.1% (inactive) in assay [4]; 3.9% (inactive) and 7.6% (inactive) in assay [5]; -6% (inactive) and -1.95% (inactive) in assay [6].
As to `O=C1/C(=C/c2ccc(F)cc2)CCC/C1=C\c1ccc(F)cc1`, the growth inhibition in assay [1] is 26.6% (inactive) and -14.2% (inactive); in assay [2], -25.7% (inactive) and -10.3% (inactive); in assay [3] it was 34.2% (inactive) and 1.45% (inactive); in assay [4], 27.7% (inactive) and -21.4% (inactive); in assay [5], 15.4% (inactive) and -5.45% (inactive); in assay [6], 18.9% (inactive) and -6.1% (inactive).
As for `Nc1nc(N)c2ncn(C3OC(CO)C(OC4OC(CO)C(O)C(O)C4O)C(O)C3O)c2n1` (stereo unspecified), the growth inhibition in assay [1] was -0.55% (inactive) and -12.2% (inactive); in assay [2], 12.8% (inactive) and 7.45% (inactive); in assay [3], 2.45% (inactive) and -27.6% (inactive); in assay [4], -2.65% (inactive) and -19.2% (inactive); in assay [5] it was 1.8% (inactive) and -17.8% (inactive); in assay [6], 22.3% (inactive) and -10.3% (inactive).
For `Cc1cc(C(=O)O)c(CN2C(=O)c3ccccc3C2=O)c(=O)n1C`, the growth inhibition in assay [1] was -11.3% (inactive) and -1.15% (inactive); in assay [2] it was 20.4% (inactive) and -14.3% (inactive); in assay [3], 2.45% (inactive) and -7.1% (inactive); in assay [4], -6.3% (inactive) and 6.85% (inactive); in assay [5] it was 12.1% (inactive) and -19.1% (inactive); in assay [6], -18.9% (inactive) and 9.45% (inactive).
With `O=C(O)CSc1ccccc1C(=O)O`, the growth inhibition in assay [1] was -1.35% (inactive) and -7.9% (inactive); in assay [2], -11.9% (inactive) and -40.9% (inactive); in assay [3], 1.6% (inactive) and -35.4% (inactive); in assay [4], -27.9% (inactive) and 22.3% (inactive); in assay [5], 6.15% (inactive) and -33.8% (inactive); in assay [6] it was -17.9% (inactive) and -4.25% (inactive).
For the compound `Nc1ccc(C(=O)O)c(O)c1`, the growth inhibition in assay [1] was -8.6% (inactive) and 15.1% (inactive); in assay [2], -7.4% (inactive) and -2.45% (inactive); in assay [3], -4.15% (inactive) and -14.9% (inactive); in assay [4], -40.9% (inactive) and 1.75% (inactive); in assay [5], 0.25% (inactive) and -2.25% (inactive); in assay [6], -8.05% (inactive) and 24.8% (inactive).
With `CCOC(=O)c1ccc(N=[N+]([O-])c2ccc(C(=O)OCC)cc2)cc1`, the growth inhibition in assay [1] was -10.8% (inactive) and -4.1% (inactive); in assay [2] it was -4.95% (inactive) and -4.3% (inactive); in assay [3], 2.8% (inactive) and -7.65% (inactive); in assay [4], -6% (inactive) and -3.25% (inactive); in assay [5], -40.5% (inactive) and -19.9% (inactive); in assay [6] it was -13.4% (inactive) and 19.8% (inactive).
Regarding `C[N+](C)(C)CCOC(=O)c1ccccc1CBr`, the growth inhibition is -10.6% (inactive) and 52.1% (inactive) in assay [1]; 22.8% (inactive) and 96.6% (active) in assay [2]; 16.8% (inactive) and 85.9% (active) in assay [3]; 40.9% (inactive) and 97.7% (active) in assay [4]; 35.5% (inactive) and 99.2% (active) in assay [5]; 3.95% (inactive) and 64.9% (inactive) in assay [6].
Take `CC(C)N=C(N)C(N)=NC(C)C`: the growth inhibition in assay [1] is 20.1% (inactive) and -65.4% (inactive); in assay [2] it was -18% (inactive) and 6.55% (inactive); in assay [3] it was -2.5% (inactive) and -13.2% (inactive); in assay [4], -67.2% (inactive) and -46.5% (inactive); in assay [5], 1.8% (inactive) and -11.1% (inactive); in assay [6], -14.6% (inactive) and -16.9% (inactive).
For the compound `CC(=O)c1c(-c2cccc3ccccc23)c(C#N)c(=S)n(C2OC(CO)C(O)C(O)C2O)c1-c1ccccc1` (stereo unspecified), the growth inhibition in assay [1] was 21.2% (inactive) and 31.6% (inactive); in assay [2], 17.9% (inactive) and -8.45% (inactive); in assay [3] it was 42.1% (inactive) and 34.2% (inactive); in assay [4], 25.7% (inactive) and 23.8% (inactive); in assay [5], 34.9% (inactive) and 12.3% (inactive); in assay [6] it was 21.6% (inactive) and 24.7% (inactive).
Regarding `CC1(C)OC2OC(C(COS(C)(=O)=O)OS(C)(=O)=O)C(OS(C)(=O)=O)C2O1` (stereo unspecified), the growth inhibition in assay [1] is 15.7% (inactive) and -9.65% (inactive); in assay [2], 2.6% (inactive) and 9.75% (inactive); in assay [3] it was 37.9% (inactive) and 10.2% (inactive); in assay [4], 16.4% (inactive) and 20.6% (inactive); in assay [5], 5.9% (inactive) and 1.45% (inactive); in assay [6] it was 16.2% (inactive) and 8% (inactive).
In the case of `CCCCOC(=O)c1ccc(O)cc1`, the growth inhibition was 25.4% (inactive) and 23% (inactive) in assay [1]; -2.95% (inactive) and -1.8% (inactive) in assay [2]; 8.7% (inactive) and -6.55% (inactive) in assay [3]; 3.55% (inactive) and -11.2% (inactive) in assay [4]; 8.75% (inactive) and 33.6% (inactive) in assay [5]; 23.4% (inactive) and 48% (inactive) in assay [6].
Consider `COc1ccc(C(O)C(NCCO)c2ccc(OC)cc2)cc1` (stereo unspecified), for which the growth inhibition is 8.85% (inactive) and -3.55% (inactive) in assay [1]; 12.8% (inactive) and -7.35% (inactive) in assay [2]; 42.7% (inactive) and -3.7% (inactive) in assay [3]; -37.6% (inactive) and -16.8% (inactive) in assay [4]; -2.25% (inactive) and 0.05% (inactive) in assay [5]; 15.7% (inactive) and -28.1% (inactive) in assay [6].
`CC1C2C=CC(C2)C1C(=O)O` (stereo unspecified): the growth inhibition is 5.15% (inactive) and 13.9% (inactive) in assay [1]; 28.8% (inactive) and 5.1% (inactive) in assay [2]; -0.05% (inactive) and 5.85% (inactive) in assay [3]; -42% (inactive) and 9.65% (inactive) in assay [4]; 7.8% (inactive) and -1.95% (inactive) in assay [5]; 7.1% (inactive) and 11.2% (inactive) in assay [6].
As to `COC1OC(COC(=O)c2ccc([N+](=O)[O-])cc2)C2OC12` (stereo unspecified), the growth inhibition was 7.6% (inactive) and -6.95% (inactive) in assay [1]; -7.95% (inactive) and -1% (inactive) in assay [2]; 8.7% (inactive) and 1.4% (inactive) in assay [3]; 17.2% (inactive) and 28.4% (inactive) in assay [4]; 27.2% (inactive) and -2.85% (inactive) in assay [5]; 7.95% (inactive) and 8.15% (inactive) in assay [6].
In the case of `COC(=O)c1ccc(O)cc1`, the growth inhibition in assay [1] is 27.3% (inactive) and 4.9% (inactive); in assay [2] it was 14.6% (inactive) and 25.4% (inactive); in assay [3], 13.8% (inactive) and 12.4% (inactive); in assay [4], 3.9% (inactive) and 14.8% (inactive); in assay [5], -11.6% (inactive) and -4.5% (inactive); in assay [6], 8.9% (inactive) and -0.35% (inactive).
As to `CSCCC(N)C(=O)NCC(=O)O` (stereo unspecified), the growth inhibition in assay [1] was -13.8% (inactive) and -37.5% (inactive); in assay [2], -22.9% (inactive) and -23.1% (inactive); in assay [3], -10.8% (inactive) and 1.4% (inactive); in assay [4] it was 2.9% (inactive) and -35.9% (inactive); in assay [5], -16.1% (inactive) and -12% (inactive); in assay [6] it was -11.4% (inactive) and -8.65% (inactive).
